# Most compounds without a hit are left out; they make up all but 0.64% or so of the library.
# sEH inhibitor: soluble epoxide hydrolase (human) inhibition | inhibition, % at 2 µM | AID 707 | actives 0.34% (n = 91,000) | recombinant human sEH enzymatic activity assay | P34913; in the data active means inhibition above about 80%
# MT1-MMP txn act: activates MT1-MMP transcription. HT1080 MT1-MMP promoter luciferase reporter, luminescence, overnight; hits give high values. actives 0.16% (n = 86,000). activation factor at 10 µM;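 active means activation factor of at least 2 for MT1-MMP transcription at 10 µM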
# PTPN22 act: increases human PTPN22 phosphatase activity; Q9Y2R2; recombinant LYP, DiFMUP fluorescence; 0 = plate median, 100 = signal doubled; activation, % at 2 µM; actives 0.11% (n = 96,000); AID 697;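 active means activation at 2 µM above a set limit, the mean plus 5 SD, cut at about 37% in these data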
# sEH activator: increases human soluble epoxide hydrolase activity | activation, % at 2 µM | actives 0.04% (n = 91,000) | purified human sEH enzymatic activity, activator screen | AID 717 | P34913; in the data active means activation above about 37%
# Ec RNAP inh: inhibitors of Escherichia coli RNA polymerase. P0A8V2. E. coli RNA polymerase, fluorescence transcription assay. inhibition, %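 (tested at 10 µM)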. actives 0.2% (n = 62,000); in the data active means inhibition above about 20%;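 further: 0% = enzyme without compound and 100% = no enzyme blank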
# PTPN22 inh 2: inhibitors of human LYP (PTPN22) phosphatase; inhibition, % at 2 µM; actives 0.21% (n = 96,000); AID 640; recombinant LYP catalytic domain, DiFMUP fluorescence; Q9Y2R2;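 active means inhibition at 2 µM at or above a set limit, the screen mean plus 3 SD, cut at about 24% in these data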;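 further: 0% = DMSO with enzyme and 100% = enzyme fully blocked by orthovanadate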
# Starred values were filed as active, the others as inactive; · = not tested or not shown.
SMILES,sEH inhibitor,MT1-MMP txn act,PTPN22 act,sEH activator,Ec RNAP inh,PTPN22 inh 2
COc1ccc(Nc2nc(C)c3ccccc3n2)cc1,-9.4,2.1*,16.7,8.1,2.2,-19.6
CCC1=C2CC[C@H]3C(=O)N(c4ccccc4)C(=O)[C@H]3[C@H]2[C@@]2(Cc3ccccc3)C(=NCc3ccccc3)OC(=O)N2C1=O,·,1.1,·,·,·,·
COc1ccccc1-c1cnnc(N/N=C/c2ccc(-c3cccc(Br)c3)o2)n1,5.6,1.1,-31.0,-3.2,·,31.4*
O=C(NCCC1=CCCCC1)C(c1ccccc1)c1ccccc1,31.5,·,-11.4,-30.1,·,14.8
Cc1ccc(Nc2cc(C)nn2-c2nc(C)cc(=O)[nH]2)cc1,·,0.3,-27.3,·,2.8,25.5*
COc1ccc(-c2cc(-c3cc(F)ccc3O)[nH]n2)cc1OC,5.3,2.3*,5.0,-5.1,-3.1,-6.5
CC(C)C12CN3CC(C(C)C)(CN(C1)C3c1ccccc1)C2O (configuration not stated),-40.5,1.2,1.2,38.8*,1.4,-0.7
CC(c1ccccc1)N1CCn2c(nc3cc(NC(=O)c4cccs4)ccc32)C1 (configuration not stated),10.1,1.5,8.8,-10.3,·,-5.2
COC(=O)[C@@]1(Cc2ccccc2)[C@H]2c3cc(C(=O)N(C)C)n(CCN4CCNC4=O)c3C[C@H]2CN1C(=O)c1ccccc1,·,1.7,·,·,·,·
COc1ccc(C(=O)/C=C/N(C)C)cc1,8.4,·,-6.5,-8.8,·,8.7
Cc1cc(NCc2ccccn2)ccc1Br,5.9,·,-2.2,-6.6,·,4.4
O=C(NCCC1=CCCCC1)NC12CC3CC(CC(C3)C1)C2,97.2*,1.8,1.0,-97.2,·,-1.7
Cc1ccc(CSCCNC(=O)CCSc2ccccc2)cc1,66.2,·,-4.0,-65.2,·,6.4
CN(C)/C=N/c1cc(=O)[nH]c(=O)n1C,·,1,·,·,·,·
Cc1cc(Cl)cc2c1NC(=O)[C@]21[C@@H]2C(=O)N(Cc3ccccc3)C(=O)[C@@H]2[C@@H]2CCCN21,6.0,1,-2.0,-5.8,33.2*,-1.2
COCCn1c(C(=O)N(C)C)cc2c1C[C@H]1CN(C(=O)c3ccccc3)[C@@](Cc3ccc(OC)cc3)(C(=O)OC)[C@@H]21,·,1.2,·,·,·,·
CNC(=O)[C@H](C)/C=C/C(NC(=O)OCc1ccccc1)c1ccc(C(=O)OC)cc1 (some centres not stated),·,1.2,·,·,·,·
Cc1c(/C=C/C(=O)c2ccccc2)cnn1C,-3.2,·,11.8,3.1,·,-5.9
Cc1cc(OCCN2CCOCC2)nc2ccccc12,-3.3,1.1,-2.4,2.0,30.4*,2.9
COc1ccc(OC)c(NC(=O)CN2C(=O)c3ccccc3S2(=O)=O)c1,·,1.1,·,·,8.8,·
O/N=C/c1cn(-c2ccccc2)nc1-c1ccc2c(c1)OCCO2,-7.3,1.4,-4.9,5.7,·,6.9
COc1ccc(CCNC(=O)C2CCN(Cc3nc(-c4ccccc4F)oc3C)CC2)cc1OC,17.4,1.3,-0.6,-17.0,-1.8,-1.6
CC1(C(=O)NCc2ccccn2)C=CCN1C(=O)c1ccccc1 (configuration not stated),·,1.2,·,·,·,·
COCCNC(=O)c1onc(CSc2ccc(C(C)C)cc2)c1C(=O)O,-1.5,·,-3.0,7.6,·,6.1
COC(=O)c1[nH]c2cc(C)ccc2c1NC(=O)CN1CCCc2ccccc21,1.4,2.2*,-12.4,-1.2,4.1,11.2
SMILES,sEH inhibitor,MT1-MMP txn act,PTPN22 act,sEH activator,Ec RNAP inh,PTPN22 inh 2
O=C(NCC1CCCO1)c1ccc(S(=O)(=O)N2CCC(c3nc4ccc(Cl)cc4[nH]3)CC2)cc1 (configuration not stated),80.9*,0.9,6.4,-81.0,·,-6.5
Cn1c(SCC(=O)N2CCOCC2)nnc1-c1cnccn1,-3.3,1.1,-8.4,4.6,3.0,5.8
CC(C)C1N=C(c2ccc3c(c2)OCO3)CC(c2ccccc2O)N1 (configuration not stated),-23.0,2*,-6.5,19.5,·,6.0
O=C(Nc1nnc(C23CC4CC(CC(C4)C2)C3)s1)c1ccc(N2C(=O)CCC2=O)cc1,6.3,·,-9.4,-7.3,·,8.6
CCOC(=O)C1=C(C)N(CCCCCC(=O)O)C(=O)NC1c1cccc(Cl)c1Cl (configuration not stated),·,1.2,·,·,·,·
CCOc1ccc(NC(=O)NCCCSC2CCCCC2)cc1,85.3*,1.1,7.3,-85.5,·,-5.1
CN(C)/C=C/C(=O)c1ccc(F)cc1,3.4,·,-23.1,-1.4,·,26.2*
O=C(CSc1nnc(-c2cccs2)n1-c1cccc(Cl)c1)c1cccc2c1OCCO2,-3.5,1.1,-23.7,2.3,·,24.6*
Cc1cccc(C)c1NC(=S)N/N=C/c1ccc(OCCC(C)C)cc1,-5.3,·,-10.9,6.1,·,8.6
COc1ccc(S(=O)(=O)N2C3CCC2CC(NC(=O)C2CC2)C3)cc1 (configuration not stated),6.2,1.1,4.8,-6.7,6.8,-6.7
OCc1cn(-c2ccccc2)nc1-c1ccc2c(c1)OCCO2,-2.4,2.1*,-6.7,0.6,13.1,7.3
O=S1(=O)C=C(Sc2nc3cc(Cl)ccc3o2)c2ccccc21,-16.2,1.2,-0.9,14.7,39.8*,-2.5
Cc1ccccc1-c1nnc(-c2ccccc2)o1,·,1.4,·,·,8.4,·
Cc1ccccc1NC(=O)CN1C(=O)S/C(=C\c2cccn2-c2cccc(C(=O)O)c2)C1=O,10.7,·,8.5,-7.7,·,-2.8
Cc1nn(Cc2ccccc2Cl)c(C)c1NC(=O)c1nc2ncccn2n1,9.7,1.1,4.5,-8.4,·,-8.2
CN(C)c1nc(N)nc(CSc2nc3cc(Cl)ccc3o2)n1,12.0,1.4,3.5,-9.4,2.5,-7.0
CCCc1c(C)c2c(C)[nH]nc2oc1=O,18.6,1.1,-5.0,-17.6,·,2.5
Cn1c(SCC(=O)c2ccc(F)cc2)nnc1-c1cnccn1,-0.2,2.8*,-7.1,-1.1,-5.7,3.9
COC(=O)[C@@H]1C[C@@]2(O)[C@H](O)[C@H](O)[C@H](O)C[C@H]2N1Cc1ccc(N2CCOCC2)cc1,·,1.1,·,·,·,·
Cc1cc2c(C)nc(-c3ccccc3)nc2o1,6.1,2*,0.5,-3.0,·,0.0
COC(=O)Cn1c(C(=O)N(C)C)cc2c1C[C@H]1CN(C(=O)c3ccccc3)[C@@](Cc3ccc(OC)cc3)(C(=O)OC)[C@@H]21,·,1.2,·,·,·,·
CC1CN(C2CCN(S(=O)(=O)c3ccc(F)cc3)CC2)CC(C)O1 (configuration not stated),8.2,1.2,-9.6,-7.3,·,11.7
N#Cc1c(/N=C/c2cc(Br)cs2)sc2c1CCC2,-7.2,2.2*,2.8,8.8,·,-7.1
N#Cc1nc(-c2ccc(OCc3ccc(Cl)cc3)cc2)oc1NCCCn1ccnc1,-2.1,1.1,-26.9,2.3,5.5,25.5*
Cc1ccc(-n2c(C)nc3oc4ccccc4c(=O)c3c2=O)cc1,0.1,2.2*,-7.6,-2.0,·,6.4
c1ccc(-c2ccc(C3=Nn4c(nnc4-c4cc(-c5ccccc5)n[nH]4)SC3)cc2)cc1,7.4,1.3,-40.3,-6.3,·,42.2*
Cc1ccc(C(c2nnnn2Cc2ccccc2)N2CCN(Cc3ccccc3)CC2)cc1 (configuration not stated),5.0,·,-14.2,-5.7,·,9.7
CC(/C=N/n1c(C2CCCCC2)n[nH]c1=S)=C\c1ccccc1,8.5,·,-22.9,-10.1,·,25.6*
